Autofluor counter: flagged as autofluorescent in microsphere protease counterscreen; compound autofluorescence counterscreen, microsphere flow cytometry; hits give high values; fluorescence intensity (concentration not given with the values); hit rate 3.1% among 360,000; AID 624483; in the data active = fluorescence intensity above about 16000; inconclusive = no clear call, values can overlap the other calls
SSB-PriA inh: K. pneumoniae PriA-SSBct interaction inhibition. AlphaScreen SSBct-PriA binding, biotinylated peptide. inhibition, % at 33 µM. hit rate 0.6% among 430,000. AID 1272365; in the data active = inhibition mostly above about 37%, no sharp cut-off; inactive = mostly below about 20%
BoNT A protease: blocks Botulinum neurotoxin A light chain protease; multiplex microsphere protease substrate cleavage, flow cytometry; inhibition, % at 10 µM; hit rate 0.17% among 360,000
BoNT-F LC inh: BoNT F light chain protease inhibition | Multiplex microsphere protease cleavage assay, flow cytometry | inhibition, % at 10 µM | hit rate 0.22% among 360,000 | AID 588497; in the data active = inhibition above about 35%, passing the limit was not always enough; inconclusive = no clear call, values can overlap the other calls
Anthrax LF prot: blocks Bacillus anthracis lethal factor protease | multiplex microsphere protease cleavage assay, LF | hit rate 0.12% among 360,000 | inhibition, % at 10 µM | P15917 | AID 588501
Target sequence (P15917 whole entry, looked up): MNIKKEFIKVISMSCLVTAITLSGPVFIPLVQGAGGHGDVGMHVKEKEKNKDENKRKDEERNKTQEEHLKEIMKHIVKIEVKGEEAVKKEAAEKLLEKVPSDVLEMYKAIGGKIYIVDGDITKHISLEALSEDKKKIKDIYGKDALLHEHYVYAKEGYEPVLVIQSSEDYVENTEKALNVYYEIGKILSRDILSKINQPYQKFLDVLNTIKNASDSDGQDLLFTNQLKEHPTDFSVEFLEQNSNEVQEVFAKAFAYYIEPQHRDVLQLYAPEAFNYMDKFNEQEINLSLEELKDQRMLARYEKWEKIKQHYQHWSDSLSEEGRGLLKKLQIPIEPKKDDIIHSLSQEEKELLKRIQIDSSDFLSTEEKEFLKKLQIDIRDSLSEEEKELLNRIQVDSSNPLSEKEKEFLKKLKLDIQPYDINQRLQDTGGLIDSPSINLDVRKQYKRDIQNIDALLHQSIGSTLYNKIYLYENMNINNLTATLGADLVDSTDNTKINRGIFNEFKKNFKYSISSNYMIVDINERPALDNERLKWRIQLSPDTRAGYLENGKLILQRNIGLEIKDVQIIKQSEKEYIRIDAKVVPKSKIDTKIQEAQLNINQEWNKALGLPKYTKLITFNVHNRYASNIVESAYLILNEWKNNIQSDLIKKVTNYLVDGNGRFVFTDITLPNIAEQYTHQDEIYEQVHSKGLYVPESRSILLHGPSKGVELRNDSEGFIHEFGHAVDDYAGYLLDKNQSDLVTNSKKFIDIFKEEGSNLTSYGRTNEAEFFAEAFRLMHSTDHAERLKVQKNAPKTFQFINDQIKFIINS
Of the large screens only hits and unclear results are named; the others gave an inactive call; ! = not active in a repeat. Compounds with a hit are over-represented: about 3.1% of the library has one in this group of screens. Rule as the data show it, unless noted: active = inhibition above about 30%; inconclusive = no clear call, values can overlap the other calls; inactive = below that.

O=C(O)CCc1ccc(-c2ccc(Br)cc2)o1	Autofluor counter 23745, BoNT A protease inconclusive
COc1ccc(C(=O)COC(=O)CCN=C2NS(=O)(=O)c3ccccc32)cc1OC	Autofluor counter 20801
O=C(c1ccc2cc[nH]c2c1)N1CC(N2C(=O)C3CC=CCC3C2=O)C1 (stereo not drawn)	none (no result: Autofluor counter, BoNT A protease, BoNT-F LC inh, Anthrax LF prot)
CCOC(=O)c1c(CN2CCOCC2)oc2ccc(OC)cc12	Autofluor counter 21090, BoNT A protease inconclusive
CCOc1c(Cl)cc(CNCC(C)C)cc1OC	Autofluor counter 24375, BoNT A protease inconclusive
CCN(CC)C(=O)CSc1nc2c(sc(=S)n2Cc2ccco2)c(=O)n1-c1ccccc1	Autofluor counter 20976
CCOC(=O)c1c(C)c(C(=O)NCCCOC)c(C)n1C	Autofluor counter 20527, BoNT A protease inconclusive
O=C(Cn1cnc2ccccc2c1=O)NCc1ccccc1-c1ccsc1	none (no result: Autofluor counter, BoNT A protease, BoNT-F LC inh, Anthrax LF prot)
CCOC(=O)c1c(C)n(CCN2CCN(C)CC2)c2ccc(OC)cc12	Autofluor counter 20539
CCC(CC)C(=O)NCCn1nc(-c2ccco2)ccc1=O	none (no result: Autofluor counter, BoNT A protease, BoNT-F LC inh, Anthrax LF prot)
COC(=O)c1ccc(-c2csc(NC(=O)/C=C/c3ccc4c(c3)OCO4)n2)cc1	none (no result: Autofluor counter, BoNT A protease, BoNT-F LC inh, Anthrax LF prot)
COC(=O)c1c(NC(=O)c2ccc(CSc3ccccc3)o2)sc2c1CCCC2	none (no result: Autofluor counter, BoNT A protease, BoNT-F LC inh, Anthrax LF prot)
CCOc1ccc(C(=O)NNc2cc(=O)n(C)c(=O)n2C)cc1OCC	none (no result: Autofluor counter, BoNT A protease, BoNT-F LC inh, Anthrax LF prot)
CCOC(=O)c1oc2ccccc2c1CN1CCCCC1	none
CCOC(=O)CNC(=O)CSc1nnc(CNC(=O)c2cccc(C(F)(F)F)c2)o1	none (no result: Autofluor counter, BoNT A protease, BoNT-F LC inh, Anthrax LF prot)
COC(=O)[C@H](CC(C)C)NC(=O)NC1CCCCC1C (stereo partly drawn)	Autofluor counter 17745
CCn1cnc2c1c(=O)n(CC(=O)O)c(=O)n2Cc1ccccc1	none
CN(C)C(CNC(=O)C(=O)NCc1cccs1)c1cccs1 (stereo not drawn)	none (no result: Autofluor counter, BoNT A protease, BoNT-F LC inh, Anthrax LF prot)
C=CCc1cccc2ccc(=O)oc12	BoNT-F LC inh 37
COc1ccc(S(=O)(=O)NCCN2CCN(c3ccc(Cl)cc3)CC2)c(C)c1	none (no result: Autofluor counter, BoNT A protease, BoNT-F LC inh, Anthrax LF prot)
COC(=O)c1sccc1-c1ccc(C(=O)Nc2ccccc2)o1	Autofluor counter 19373, BoNT A protease inconclusive
CC(=O)Nc1ccc2c(c1)CCN2C(=O)C1CCCO1 (stereo not drawn)	none (no result: Autofluor counter, BoNT A protease, BoNT-F LC inh, Anthrax LF prot)
Cc1noc(-c2sccc2NC(=O)Cn2c(=O)oc3ccccc32)n1	none (no result: Autofluor counter, BoNT A protease, BoNT-F LC inh, Anthrax LF prot)
Cc1noc(C)c1C(=O)N1CCCc2ccccc21	none
CCc1ccc(C=NC23CN4CN(CN(C4)C2)C3)s1	Autofluor counter 16887, BoNT A protease inconclusive
O=C(Cn1c(=O)c2c(ncn2Cc2ccccc2)n(Cc2ccccc2)c1=O)NC1CC1	Autofluor counter 19673
O=c1c(Cl)c(NCCCO)cnn1-c1nc2ccccc2[nH]1	none
CC(=NNC(=O)c1cc(C)nc2ccccc12)c1cccs1	none (no result: Autofluor counter, BoNT A protease, BoNT-F LC inh, Anthrax LF prot)
COc1cc(C)c(Cl)cc1S(=O)(=O)NCCN1CCOCC1	Autofluor counter 23984
Nn1c(SC/C=C/c2ccccc2)nnc1-c1cccnc1	Autofluor counter 21822
COc1ccc(-c2cc(=O)oc3c(C)c(OCc4nn[nH]n4)ccc23)cc1	Autofluor counter 23374, BoNT A protease inconclusive
Cc1nc(N(C)C)nc(C)c1NC(=O)c1ccccc1C(F)(F)F	none (no result: Autofluor counter, BoNT A protease, BoNT-F LC inh, Anthrax LF prot)
CCNC(=O)n1nccc1C(C)Oc1ccc(Cl)cc1 (stereo not drawn)	Autofluor counter 21790
CCc1ccc(-c2cc(C(=O)NN=Cc3c[nH]c4ccccc34)[nH]n2)cc1	none (no result: Autofluor counter, BoNT A protease, BoNT-F LC inh, Anthrax LF prot)
CC(NS(=O)(=O)c1ccccc1)C(N)=O (stereo not drawn)	Autofluor counter 17096
COc1cc2cc(C(c3nnnn3Cc3ccc(F)cc3)N3CCCCCC3)c(=O)[nH]c2cc1OC (stereo not drawn)	Autofluor counter 18413, BoNT A protease inconclusive
C=CCN1C(=O)C(C)(C)COc2ccc(NS(=O)(=O)Cc3ccccc3F)cc21	none (no result: Autofluor counter, BoNT A protease, BoNT-F LC inh, Anthrax LF prot)
Cc1cc(NC(=O)CSc2nnc(-c3cccnc3)n2C)no1	Autofluor counter 21792, BoNT A protease inconclusive
c1ccc(-c2nnc(-c3ccccn3)nn2)nc1	SSB-PriA inh 68
CC(=O)c1cc2c(cc1NS(=O)(=O)c1cccc(C(=O)O)c1)OCO2	none
COC(=O)C1=C(C(=O)OC)SC2(S1)C(C(=O)OC)=C(C(=O)OC)Sc1c2ssc1=O	SSB-PriA inh 96
CC(C)(C)Sc1ccc2nn(CC(=O)Nc3ccccc3Cl)c(=O)n2n1	none (no result: Autofluor counter, BoNT A protease, BoNT-F LC inh, Anthrax LF prot)
CC(C)CCNC(=O)C1CCC(=O)N1C(C)C (stereo not drawn)	none
CCc1cccc2sc(N(CCN(C)C)C(=O)c3cccc(SC)c3)nc12	SSB-PriA inh 42 (no result: Autofluor counter, BoNT A protease, BoNT-F LC inh, Anthrax LF prot)
Cc1cccc(Cn2nnc3c2C(=O)c2ccccc2C3=O)c1	Autofluor counter 16137
Cc1ccccc1-c1noc(CSc2nc3ccsc3c(=O)n2C)n1	none (no result: Autofluor counter, BoNT A protease, BoNT-F LC inh, Anthrax LF prot)
CCC(C)(C(=O)NC1CCCCC1)N(CC1CCCO1)C(=O)CNC(=O)c1ccccc1 (stereo not drawn)	none
COc1ccc(Cn2nnnc2C(c2cc3ccc(OC)cc3[nH]c2=O)N2CCCCCC2)cc1 (stereo not drawn)	Autofluor counter 22040
O=C(Oc1ccc2c(c1)OCC2=O)c1ccc(Cl)cc1	BoNT A protease inconclusive, BoNT-F LC inh inconclusive
CC(=O)Nc1ccc(NC(=O)c2cc(-n3cnnc3)ccc2Cl)cc1	none
